This is a sample that favours compounds with a hit; in the whole collection about 3.4% have one here.
ADAM17 inh = ADAM17 inhibition, QFRET primary screen | P78536 | recombinant ADAM17, EDANS/DABCYL FRET peptide cleavage | inhibition, % at 6.95 µM | actives 0.83% (n = 370,000);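 active means inhibition above the mean of compounds lying between control limits plus 3 SD, set per campaign, cut at about 8.5% in these data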;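 further: 0% = DMSO-only wells as the low control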
HGIII-sPLA2 inh = Inhibits HGIII-sPLA2 liposome hydrolysis, primary screen. actives 0.56% (n = 370,000). inhibition, % at 12.2 µM. Q9NZ20. QFRET BODIPY PC-A2 liposome hydrolysis, fluorescence;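 active means inhibition above mean plus 3 SD of compounds lying within the high and low control bounds, cut at about 19% in these data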;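 further: 0% = median of test compound wells and 100% = no enzyme DMSO wells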
NRP1-CendR mod = modulators of CendR peptide binding to human neuropilin-1; O14786; FAM-RPARPAR peptide binding to NRP-1, fluorescence polarization; inhibition, % at 25 µM; actives 0.85% (n = 360,000);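 active means inhibition or corrected inhibition above about 18%, plus a signal ratio from 0.5 to 1.5, limit read from the data, passing the limit was not always enough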
Target sequence (O14786 whole entry, looked up): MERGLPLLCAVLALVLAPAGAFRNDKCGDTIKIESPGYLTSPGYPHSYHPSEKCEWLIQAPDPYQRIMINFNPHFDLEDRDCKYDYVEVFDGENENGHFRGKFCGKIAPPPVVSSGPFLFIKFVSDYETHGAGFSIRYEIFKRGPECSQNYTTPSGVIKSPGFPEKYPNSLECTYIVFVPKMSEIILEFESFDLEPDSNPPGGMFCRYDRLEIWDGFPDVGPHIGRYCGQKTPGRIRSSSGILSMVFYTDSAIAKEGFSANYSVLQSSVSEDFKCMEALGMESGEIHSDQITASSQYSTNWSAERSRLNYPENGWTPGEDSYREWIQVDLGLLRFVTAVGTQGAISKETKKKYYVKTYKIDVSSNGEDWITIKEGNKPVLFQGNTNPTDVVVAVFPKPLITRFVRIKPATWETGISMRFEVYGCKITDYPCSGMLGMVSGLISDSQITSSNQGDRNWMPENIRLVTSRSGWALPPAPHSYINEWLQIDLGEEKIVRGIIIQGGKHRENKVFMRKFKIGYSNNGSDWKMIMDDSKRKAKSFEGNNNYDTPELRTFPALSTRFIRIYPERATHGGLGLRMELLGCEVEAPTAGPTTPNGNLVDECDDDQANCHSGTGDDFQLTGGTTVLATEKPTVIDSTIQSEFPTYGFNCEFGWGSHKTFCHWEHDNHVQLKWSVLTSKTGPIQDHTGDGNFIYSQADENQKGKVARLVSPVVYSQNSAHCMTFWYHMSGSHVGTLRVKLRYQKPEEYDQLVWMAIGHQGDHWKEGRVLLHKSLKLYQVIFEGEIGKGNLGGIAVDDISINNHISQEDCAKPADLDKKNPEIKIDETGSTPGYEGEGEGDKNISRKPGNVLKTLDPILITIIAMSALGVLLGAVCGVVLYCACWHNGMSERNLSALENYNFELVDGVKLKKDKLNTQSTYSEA
ADAM10 inh = inhibitors of human ADAM10 | O14672 | recombinant ADAM10, EDANS/DABCYL FRET peptide cleavage, 3 h | inhibition, % at 7 µM | actives 0.62% (n = 370,000) | AID 720582;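 active means inhibition above a per-campaign cutoff equal to the mean of compounds falling between control-based bounds plus 3 SD, cut at about 20% in these data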;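 further: 0% = DMSO wells while the 100% control is not disclosed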
proKLK7 act = activates the human kallikrein-7 zymogen | P49862 | purified proKLK7, EDANS-DABCYL substrate fluorescence; 100% is mature enzyme control, 0% vehicle | activation, % at 7 µM | actives 0.9% (n = 370,000);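 active means activation above the mean of all tested compounds plus 3 SD, computed per campaign excluding outliers beyond control limits, cut at about 13% in these data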
KLK7 act conf = proKLK7 activation, confirmation; shares compounds with proKLK7 act; purified proKLK7, EDANS-DABCYL substrate fluorescence; scaled: vehicle 0, mature enzyme 100; activation, % at 7 µM; actives 68% (n = 3,200); AID 686949;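 active means activation, as change over the incubation, above the mean of all tested compounds plus 3 SD, cut at about 13% in these data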
EDANS interfere = optically interferes with EDANS-DABCYL signal, flagging KLK7 hits; shares compounds with proKLK7 act; activation, % at 7 µM; actives 80% (n = 3,200); EDANS-DABCYL substrate fluorescence interference, no enzyme, 4 h; solvent 0%, active enzyme control 100%; AID 686952;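 active means activation above the all-compound mean plus 3 SD, ignoring values outside control-based bounds, cut at about 4.8% in these data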;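 further: value is the 4 h activation minus the activation read at time zero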
K7 EDANS ctr = optically interferes with EDANS-DABCYL fluorescence, kallikrein-7 activator counter-screen. shares compounds with proKLK7 act. EDANS-DABCYL peptide fluorescence interference, no enzyme. EC50, µM. actives 20% (n = 250);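 active means compounds that raise the fluorescence signal in this interference counterscreen, with EC50 at or below 10 µM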;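 further: intact quenched peptide substrate alone read at 355 nm excitation and 520 nm emission; signal is fluorescence gain from T0 to T4 after four hours at room temperature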
An asterisk follows results filed as active; i = inactive; . = no result given.

SMILES	ADAM17 inh	HGIII-sPLA2 inh	NRP1-CendR mod	ADAM10 inh	proKLK7 act	KLK7 act conf	EDANS interfere	others
COCCN(C(=O)CN1CCc2ccccc21)c1c(N)n(Cc2ccccc2)c(=O)[nH]c1=O	-10	-10	-74	-36	2	.	.
COc1ccc(-c2nc(SCC(=O)Nc3nccs3)c(-c3ccc(Cl)cc3)[nH]2)cc1	1	-15	-6	-6	0	.	.
S=C(Nc1cccc2ccccc12)NN1CCCCCC1	-8	12	1	-35	-3	.	.
Cc1n[nH]c(C)c1S(=O)(=O)NC(C)Cc1ccccn1 (stereo unspecified)	-1	10	.	1	0	.	.
COc1ccc2nc(SCC(N)=O)cc(C)c2c1	-10	-3	1	-24	0	.	.
O=C(NN1CCOCC1)c1cc(-c2cccs2)nc2ccccc12	i	-1	9	i	37*	33*	36*
O=C(Cn1nnc(-c2ccncc2)n1)Nc1ccc(F)cc1F	-6	6	.	-5	0	.	.
CCOC(=O)CNc1c(-c2ccc(O)cc2)nc2ccccn12	-270	4	-9	i	20*	27*	62*
O=C(OC1CCOC1=O)c1cc(-c2cccs2)nc2ccccc12 (stereo unspecified)	i	-4	18	i	275*	139*	189*
N=c1c(C(=O)NC2CCCC2)cc2c(=O)n3ccccc3nc2n1CC1CCCO1 (stereo unspecified)	i	2	1	i	105*	33*	25*	K7 EDANS ctr=>69
CCOC(=O)c1ccc(NC(=O)c2ccc(CN3CCc4ccccc4C3)cc2)cc1	0	1	24	8	0	.	.
CCc1cc2c(nc1CC)CCCN2S(=O)(=O)c1c(C)noc1C	-3	8	.	-8	0	.	.
CCOc1cccc(-c2cnc3cccnn23)c1	-236	3	11	i	41*	37*	33*
CNc1cc(-c2cccc(OC)c2F)nc2ccnn12	-392	4	7	i	38*	28*	27*
COc1ccc(-c2ccc(C#N)c(SCC(=O)NCc3ccco3)n2)cc1OC	i	3	-8	i	-12	.	.
Cc1ccc(-n2c(SCC(=O)Nc3ccc4c(c3)OCCO4)nnc2-c2cccnc2)cc1	-3	-5	.	-4	0	.	.
C/C(=N\NC(=O)CC#N)c1cc2ccc(O)cc2oc1=O	i	-11	-27	i	61*	46*	43*
COc1ccc2c(c1)CN1C(=O)N(CCc3ccccc3)S(=O)(=O)CC21 (stereo unspecified)	3	-2	.	-1	0	.	.
CCN(CC)c1ccc(Nc2cc3n(c(=O)n2)CCc2cc(OC)c(OC)cc2-3)cc1	-56	15	-67	-122	21*	72*	74*
O=C1CCCc2nc3c(cc21)C(O)Oc1ccccc1-3 (stereo unspecified)	-193	0	-2	i	71*	52*	65*
CCCCNS(=O)(=O)CC1NCc2cc(F)ccc21 (stereo unspecified)	0	7	.	1	0	.	.
CCN(CC)CCCNc1oc(/C=C/c2ccccc2)nc1C#N	i	-5	11	i	104*	28*	18*	K7 EDANS ctr=>69
Cc1nc2nc(CCNS(=O)(=O)c3ccc(Cl)cc3)cn2nc1C	-355	5	5	i	24*	75*	75*
Cc1ccc(C(=O)Nc2ccc3nccnc3c2)cc1	-241	-4	-11	i	13*	45*	38*	K7 EDANS ctr=9.2*

From PubChem
